Screening data: PubChem BioAssay, National Center for Advancing Translational Sciences (NCATS)
Shown are actives, neighbours in structure and some others; about 17% of the full set was active somewhere.
DT40 TDP1 no CPT – qHTS for Inhibitors of human tyrosyl-DNA phosphodiesterase 1 (TDP1): qHTS in cells in absence of CPT. DT40 Tdp1-/- hTDP1 cells, no CPT, ATP luminescence, 48 h. Potency, µM (series often up to 46.2 µM), hits mostly inhibitors. 420,000 tested, 15% active. AID 686978, 2013; also: nearly all actives have a fitted effect of over 55% in size
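Camptothecin absent (DMSO only). Human TDP1-complemented DT40 knockout cells, 400 cells/well, 37 °C for minimum 48 hr; ATP measured via CellTiter-Glo, 30 min dark incubation, luminescence.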
HT1080 IDH1KD tx – kills HT-1080 cells with IDH1 knockdown | HT-1080 IDH1 knockdown viability, ATP luminescence, 48 h | Potency, µM (series often up to 46.1 µM), actives largely listed as cytotoxic | 360,000 tested, 2% active | AID 686971
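Assay cells: HT-1080 with IDH1 knockdown, 750 per well, RPMI/5% FBS. Exposure: 48 h at 37 °C following 2 h pre-incubation. Read: CellTiter-Glo luminescence; fitted concentration-response, curve class assigned.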
HT1080NT lethal – kills 2HG-producing HT-1080-NT fibrosarcoma cells | HT-1080-NT fibrosarcoma viability, CellTiter-Glo ATP luminescence, 48 h | Potency, µM (top dose mostly 46.1 µM), actives largely listed as cytotoxic | 360,000 tested, 1.6% active;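 also: NT is the 2HG producing partner of a matched IDH1 knockdown line; nearly all actives have a fitted effect of over 55% in size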
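Viability of the 2HG-overproducing fibrosarcoma line after 48 hours of compound exposure at 37 degrees C was determined by luminescence with CellTiter-Glo, and concentration-effect curves were then fitted and categorized.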
DT40 TDP1 CPT – DT40-hTDP1 cell growth loss with CPT | chicken DT40 Tdp1-/-;hTDP1 cells + 20 nM CPT, ATP luminescence, 48 h | Potency, µM (highest dose often 46.2 µM), actives largely listed as inhibitors | 420,000 tested, 12% active; also: nearly all actives have a fitted effect of over 55% in size
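Chicken DT40 Tdp1-/- cells complemented with human TDP1, 400 cells/well, exposed to compounds plus 20 nM camptothecin for at least 48 h at 37 C; viability read as ATP content by CellTiter-Glo luminescence.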
TGFb SMAD3 inh – inhibitors of TGF-b signaling; HepG2 CAGA-GFP TGF-b/SMAD3 reporter, GFP fluorescence, 18 h; TGF-beta stimulated, 500 pg/mL final; Potency, µM (highest dose often 46.1 µM), usual class: inhibitors; 410,000 tested, 1.2% active; also: nearly all actives have a fitted effect of over 65% in size
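HEPG2 CAGA-GFP cells (1000/well, DMEM with 1% FBS) were pre-incubated 2 h at 37 degrees C, given compound by pin tool, then stimulated with TGF-beta at 500 pg/mL final for 18 h before per-cell GFP fluorescence imaging.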
HepG2 viability – kills HepG2 cells in TGF-b inhibitor counter-screen; Potency, µM (highest dose often 46.1 µM), most hits filed as cytotoxic; 410,000 tested, 0.76% active; HepG2 CAGA-GFP viability, ATP luminescence, 18 h
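CellTiter-Glo luminescence gave cytotoxicity after 18 hours at 37 degrees C. The cells were HepG2 CAGA-GFP in 1% FBS DMEM, stimulated with 500 pg/mL TGF-beta after compound addition. %Activity was normalised to no-cell wells (complete cell-killing) and DMSO (no toxicity), and curves were fitted and classified.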
Hits are given with their value; – = inactive; ? = inconclusive; · = no result shown; [ ] = another dose, or the depositor's remark. Calls follow the shape of the dose curve; as a rule, active = well fitted curve in the direction sought with a large enough effect; inconclusive = small, poorly fitted or top-dose-only effect, or another doubt; inactive = no such curve, though single readings can be large; an effect the other way counts as inactive or inconclusive.

SMILES | DT40 TDP1 no CPT | HT1080 IDH1KD tx | HT1080NT lethal | DT40 TDP1 CPT | TGFb SMAD3 inh | HepG2 viability
O=C(NC(c1ccccc1)c1ccsc1)C1CCN(Cc2ccccc2)CC1 (stereo not drawn) | ? | – | – | ? | – | –
CCCCC(=O)Nc1nnc(SCC(=O)NC2CCCC2)s1 | – | – | – | – | – | –
COc1ccc2c(c1)[nH]c1c(=O)n(CCCn3ccnc3)cnc12 | – | – | – | – | – | –
O=C(OCCc1cc2ccccc2c(=O)o1)c1cccc(Br)c1 | – | – | – | ? | – | –
CCOc1ccc2c(=O)c(Oc3ccccc3)c(C)oc2c1 | 20.6µM | – | – | ? | – | –
CC(C)(C)c1ccc(C(=O)NC2CCN(Cc3ccccc3)CC2)cc1 | 18µM | – | – | ? | – | –
CCC(NC(=O)c1cc(COc2ccc(Cl)cc2OC)on1)c1ccncc1 (stereo not drawn) | ? | – | – | ? | – | –
CN(Cc1ccccc1)C(=O)c1cccc(NC(=O)c2nsc3ccccc23)c1 | ? | · | · | ? | ? | –
O=C1CC2C(CC(OC(=O)c3ccc(-c4ccccc4)cc3)C2CO)O1 (stereo not drawn) | ? | –[9.24 µM] | – | – | – | –
COc1ccc(NC(=O)Cn2c(=O)ccc3cc(S(=O)(=O)N4CCCC4)ccc32)cc1Cl | 13µM | · | · | 16µM | – | –
CC(Cc1ccccn1)NC(=O)c1ccc(OC2CCN(CCc3ccccc3)CC2)cc1 (stereo not drawn) | ? | – | – | 18µM | – | –
COc1cccc(/C=N/NC(=O)c2c(-c3ccccc3)noc2C)c1O | 4.6µM | ? | – | 4.1µM | – | –
CC(=O)N(C(C)=O)N1C(=O)C2C3c4ccccc4C(c4ccccc43)C2C1=O (stereo not drawn) | ? | 13µM | 21µM | ? | ? | –
CC1(C(=O)NS(=O)(=O)C2CC2)CCN(C(=O)c2ccccc2OC(F)(F)F)C1 (stereo not drawn) | – | – | – | – | – | –
CCNc1nc(SCC(=O)Nc2ccc(Cl)c(Cl)c2)nc(N2CCOCC2)n1 | 18µM | ? | ? | ? | – | –
CCN(CC)c1ccc(C=NNc2ccc([N+](=O)[O-])cn2)cc1 | ? | – | – | 20.6µM | – | –
COc1ccc(-c2cc(CCCC(=O)NCc3ccccn3)no2)cc1 | 16µM | – | – | ? | – | –
COc1cccc(/C=N/Nc2nnc(C)n2N)c1OCc1ccccc1Cl | 23µM | – | – | ? | ? | –
O=c1c2cc(NC(=S)NC3CCCCC3)ccc2nc2n1CCCCC2 | ? | – | – | 18.4µM | – | –
COc1cccc(C2=NS(=O)(=O)N(C)C(C(=O)Nc3cccc(O)c3)=C2)c1 | 16µM | · | · | 15µM | – | –
CCOC(=O)N1CCc2c(sc3c2C(=O)NC(c2ccc(N(C)C)cc2)N3)C1 (stereo not drawn) | 3.7µM | · | · | 2.3µM | ? | –
CC(C)CN(CC(C)C)C(=O)C1CCCN(S(=O)(=O)c2ccc3c(c2)oc(=O)n3C)C1 (stereo not drawn) | – | · | · | – | – | –
CCN(CC)C(=O)[C@H]1C[C@H](CC(=O)NC(C)(C)C)C(=O)N2CCc3c([nH]c4cc(CCC(=O)N(C)C)ccc34)[C@]12C | – | – | – | – | – | –
Cc1nnc(-c2ccc(Cl)cc2)[nH]c1=O | ? | – | – | – | – | –
CCOc1ccccc1NC(=O)c1c(NCc2ccc(C)o2)sc2c1CCCCC2 | 2.9µM | · | · | 4.6µM | ? | –
SMILES | DT40 TDP1 no CPT | HT1080 IDH1KD tx | HT1080NT lethal | DT40 TDP1 CPT | TGFb SMAD3 inh | HepG2 viability
CN(C)CCCNC(=O)C1(O)c2cc(Br)ccc2NC(=O)N1c1ccc(Cl)cc1 (stereo not drawn) | – | – | – | – | – | –
O=c1/c(=C\c2cccnc2)sc2nc3ccccc3n12 | ? | – | – | – | – | –
Cc1ccc(-n2ncc(C(=O)N3CCN(Cc4ccccc4)CC3)c2C2CCN(C(=O)OC(C)(C)C)CC2)c(C)c1 | 13µM | · | · | 4.6µM | – | –
C#CCN(C[C@H]1[C@H](OC(=O)NCc2ccccc2)[C@H](OC(=O)NCc2ccccc2)C[C@@H](C(=O)OC)[C@H]1C(=O)OC)S(=O)(=O)c1ccc(C)cc1 | – | – | – | – | – | –
O/N=C1\CCC\C1=C/c1ccco1 | – | – | – | – | – | –
Cc1cccc(C)c1NC(=O)Cc1cccs1 | – | – | – | – | – | –
COc1ccc(CNC(=O)CNS(=O)(=O)c2cccs2)cc1 | – | – | – | – | – | –
Cc1cccc(CNC(=O)Cn2ccc3cc(S(=O)(=O)N4CCC(C)CC4)ccc32)c1 | ? | · | · | ? | – | –
CCCCCCCCCC[n+]1ccc(/C=C/c2ccc(N(C)C)cc2)c2ccccc21 | 0.32µM | · | · | 0.35µM | ? | –
Cc1ccc(-c2nc(S(=O)(=O)c3ccc(C)cc3)c(N(C)C)o2)cc1 | 23µM | – | – | ? | – | –
CCN(CCC(=O)Nc1ccc(Br)c(C)c1)Cc1ccccc1 | 29µM | ? | 15µM | ? | – | –
CC1(c2ccccc2)NC(=S)N2C1NC(=S)N2c1ccccc1 (stereo not drawn) | – | – | – | – | – | –
O=C(CSc1ncnc2ccccc12)c1ccc2c(c1)OCCO2 | 18µM | – | ? | 18µM | – | –
CC1(CCC(=O)O)C(=O)CCC2C1CCC1(C)C2CCC1(C)O (stereo not drawn) | – | – | – | – | ? | –
Fc1cccc(CN2CCc3nc(Nc4ccc5c(c4)OCCO5)ncc3C2)c1F | 26µM | · | · | ? | ? | –
C/C(=N\NC(=O)CCC(=O)Nc1ccccc1)c1cccs1 | – | – | – | ? | – | –
CC1(C)Cc2c(c(N3CCOCC3)nc3sc(C(=O)Nc4ccccc4)c(N)c23)CO1 | ? | – | – | ? | – | –
O=C1NC2(CCCCC2)C(=O)N1CC(=O)N1CCc2ccccc21 | – | – | – | – | ? | –
O=C(O)CCC(=O)Nc1sc2c(c1C(=O)NC1CCCC1)CCCC2 | – | – | – | – | – | –
Cc1cc(=O)oc2cc(OCC(=O)Nc3c(Cl)cccc3C(F)(F)F)ccc12 | 13µM | – | – | ? | – | –
CCCNC(=S)NNC(=O)c1cccs1 | ? | – | – | – | – | –
CCc1sc(C(=O)NCc2ccccc2)cc1C | 13µM | – | – | 21µM | – | –
